Among the data in PubChem BioAssay (NCATS) are Potency values, retold here.

“And” between values parts separate entries of the source, which are not always exact repeats. Identical values can stand only once. Inconclusive results are not listed. The source made the active and inactive calls. Calls come from the whole dose curve; as a rule, active = well fitted inhibition curve with a large enough effect; inconclusive = small, poorly fitted or top-dose-only effect; inactive = no such curve, though single readings can be large or run the other way.
Potency is the fitted concentration of half-maximal effect.

This test in a line: Confirmatory qHTS for small molecule stabilizers of the endoplasmic reticulum resident proteome: Secreted ER Calcium Modulated Protein (SERCaMP) assay (AID 1508628). Note: nearly all actives have a fitted effect of over 40% in size. The following applies: SERCaMP secreted luciferase ER calcium/proteostasis reporter; series mostly up to 76.3 µM. The text has this: Assay Provider: Brandon K. Harvey Ph.D.
National Institute on Drug Abuse, National Institutes of Health, Baltimore, MD
Endoplasmic reticulum (ER) dysregulation is associated with human pathologies including neurodegenerative, cardiovascular, muscular, and diabetic conditions. Maintenance of ER calcium is critical for functions of the ER and its depletion can lead to loss of ER resident proteins, in a process termed exodosis. Therapeutic compounds capable of attenuating the redistribution of ER proteins under pathological conditions may slow or stop disease progression. To identify such compounds, we performed a quantitative high-throughput screen (qHTS) using the SERCaMP assay, which monitors secretion of ER resident proteins triggered by calcium depletion.
SERCaMP was initially developed as a reporter of ER calcium homeostasis using a Gaussia luciferase with a modified signal peptide and carboxy-terminus (GLuc-SERCaMP), modifications that confer secretion of the reporter in response to ER calcium depletion (Henderson et al., 2014). The assay was used to screen 9,501 compounds, including a collection of drugs approved by the FDA (US), EMA (EU), NHI (Japan), and HC (Canada) regulatory agencies (Huang et al., 2011). Since the SERCaMP reporter reflects the exodosis phenomenon (Trychta et al., 2018a), compounds identified in the screen have the potential to prevent exodosis by different mechanisms such as stabilizing ER calcium or augmenting ERS retrieval.
1. Henderson, M.J., Wires, E.S., Trychta, K.A., Richie, C.T., and Harvey, B.K. (2014). SERCaMP: a carboxy-terminal protein modification that enables monitoring of ER calcium homeostasis. Mol Biol Cell 25, 2828-2839.
2. Huang, R., Southall, N., Wang, Y., Yasgar, A., Shinn, P., Jadhav, A., Nguyen, D.T., and Austin, C.P. (2011). The NCGC pharmaceutical collection: a comprehensive resource of clinically approved drugs enabling repurposing and chemical genomics. Sci Transl Med 3, 80ps16.
3. Trychta, K.A., Back, S., Henderson, M.J., and Harvey, B.K. (2018a). KDEL Receptors Are Differentially Regulated to Maintain the ER Proteome under Calcium Deficiency. Cell Rep 25, 1829-1840 e1826.
SEQUENCE No. (1, 2, 3, etc.); […] (e.g., Cells, Incubation, Reagent, etc.); VALUE and DESCRIPTION.
1; Reagent; 5 uL; 1000 SH-SY5Y cells per wells
3; Compound; 23 nL; Control inhibitor / compound library
5; Reagent; 100 nM; Thapsigargin
7; Reagent; 1 uL; 0.5x coelenterazine
8; Detection; Luminescence; ViewLux imaging system
NOTES (numbers refer to sequence above)
1; SH-SY5Y human neuroblastoma cells stably expressing GLuc-SERCaMP (SH-SY5Y-GLuc-ASARTDL) cells were seeded in 1,536 well white tissue culture treated plates (Corning, Cat# 7464) in DMEM-high glucose-sodium pyruvate (ThermoFisher Scientific, Cat #10569) supplemented with 10% bovine growth serum (Hyclone), 10 U/ml penicillin (Gibco), 10 ug/ml streptomycin (Gibco), and 20 mM HEPES.
2; Assay plates were incubated for 5 hour at 37C in a humidified incubator containing 5% CO2.
3; qHTS libraries (23 nl, final concentrations of 1.53 uM, 7.67 uM, 38.3 uM) or controls (neutral control: DMSO, positive control: dantrolene) were added using a Kalypsis pin-tool Robotic System equipped with 1536 pinheads.
4; Cells were then incubated for 16 hours at 37C, 5% CO2.
5; Thapsigargin was added at 100 nM to deplete ER calcium stores.
6; Cells were incubated for 4 hour (37 °C, 5% CO2)
7; Gaussia luciferase in the medium was measured by adding 1 ul of 0.5x coelenterazine (final concentration 0.07x) prepared in Gaussia Luciferase Glow Assay Buffer (Pierce), without addition of the Cell Lysis Buffer Reagent.
8; Luminescence was measured using a ViewLux […] CCD imaging system (Perkin Elmer) equipped with clear filters. […] The same controls were also used for the calculation of the Z' factor, a measure of assay quality control, as previously described (Zhang et al., 1999). […]
(Quantitative high-throughput screening tests each substance at several concentrations.)
`CCN(CC)CCCN(c1ccccc1)C1Cc2ccccc2C1`: the Potency was 39.8 µM (active). The value for `CN1C[C@H](C(=O)N[C@]2(C)O[C@@]3(O)[C@@H]4CCCN4C(=O)[C@H](Cc4ccccc4)N3C2=O)C[C@@H]2c3cccc4[nH]cc(c34)C[C@H]21` was 25.1 µM (active). The value for `CCC(=O)c1ccc2c(c1)N(CCCN(C)C)c1ccccc1S2` was “inactive”; that for `NC(=Nc1ccccc1)Nc1ccccc1` was 3.55 µM (active) and 5.62 µM (active) and 355 nM (active); that for `OC(CCN1CCCCC1)(c1ccccc1)C1CCCCC1` (stereo not given) was 35.5 µM (active). As for `c1cc(CN2CCCCC2)cc(OCCCNc2nc3ccccc3s2)c1`, the figure is 12.6 µM (active). Take `O=C(O)CN(CCN(CC(=O)O)CC(=O)O)CCN(CC(=O)O)CC(=O)O`: the Potency entry was “inactive”. The value for `CCc1cccc(N(C)C(N)=Nc2cccc3ccccc23)c1` was 15.8 µM (active); that for `COC(=O)[C@H]1[C@H]2C[C@@H]3c4[nH]c5cc(OC)ccc5c4CCN3C[C@H]2C[C@@H](OC(=O)c2cc(OC)c(OC)c(OC)c2)[C@@H]1OC` was 15.8 µM (active). As for `COC(=O)[C@@H](N)Cc1ccc(O)c(O)c1`, the figure is 35.5 µM (active).
